Compound activity from PubChem BioAssay.
Most compounds without a hit are left out; they make up all but 3.1% or so of the library.
PriA SSB inh = inhibitors of Klebsiella pneumoniae PriA binding to SSB C-terminal tail, primary screen, biochemical, AlphaScreen; AlphaScreen SSBct-PriA binding, biotinylated peptide; inhibition, % at 33 µM; AID 1272365, 2023; 430,000 tested, 0.6% active; in the data active = inhibition mostly above about 37%, no sharp cut-off; inactive = mostly below about 20%;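 also: plate controls were negative control peptide for no effect and reference peptide for full effect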
Bead autofluor = counter-screen for toxin protease inhibitors: compound fluorescence | 360,000 tested, 3.1% active | fluorescence intensity (no concentration beside the values) | compound autofluorescence counterscreen, microsphere flow cytometry; active compounds read high; in the data active = fluorescence intensity above about 16000; inconclusive = no clear call, values can overlap the other calls
BoNT F protease = BoNT/F light chain protease inhibitors, primary screen, biochemical, flow cytometry, MLPCN library. Multiplex microsphere protease cleavage assay. 360,000 tested, 0.22% active. inhibition, % at 10 µM. AID 588497, 2011; in the data active = inhibition above about 35%, passing the limit was not always enough; inconclusive = no clear call, values can overlap the other calls; also: plate controls were buffer without enzyme for full effect and enzyme alone for no effect
BoNT-A LC inh2 = BoNT/A light chain protease inhibitors, primary screen, biochemical, flow cytometry, MLPCN library. multiplex microsphere protease substrate cleavage. inhibition, % at 10 µM. 360,000 tested, 0.17% active. AID 588499, 2011; also: plate controls were buffer without enzyme for full effect and enzyme alone for no effect
Anthrax LF inh2 = Bacillus anthracis LF protease inhibitors, primary screen, biochemical, multiplex microsphere, MLPCN library. Lethal factor (Bacillus anthracis), P15917. multiplex microsphere protease cleavage assay. inhibition, % at 10 µM. 360,000 tested, 0.12% active; also: plate controls were buffer without enzyme for full effect and enzyme alone for no effect
Target sequence (P15917 whole entry, looked up): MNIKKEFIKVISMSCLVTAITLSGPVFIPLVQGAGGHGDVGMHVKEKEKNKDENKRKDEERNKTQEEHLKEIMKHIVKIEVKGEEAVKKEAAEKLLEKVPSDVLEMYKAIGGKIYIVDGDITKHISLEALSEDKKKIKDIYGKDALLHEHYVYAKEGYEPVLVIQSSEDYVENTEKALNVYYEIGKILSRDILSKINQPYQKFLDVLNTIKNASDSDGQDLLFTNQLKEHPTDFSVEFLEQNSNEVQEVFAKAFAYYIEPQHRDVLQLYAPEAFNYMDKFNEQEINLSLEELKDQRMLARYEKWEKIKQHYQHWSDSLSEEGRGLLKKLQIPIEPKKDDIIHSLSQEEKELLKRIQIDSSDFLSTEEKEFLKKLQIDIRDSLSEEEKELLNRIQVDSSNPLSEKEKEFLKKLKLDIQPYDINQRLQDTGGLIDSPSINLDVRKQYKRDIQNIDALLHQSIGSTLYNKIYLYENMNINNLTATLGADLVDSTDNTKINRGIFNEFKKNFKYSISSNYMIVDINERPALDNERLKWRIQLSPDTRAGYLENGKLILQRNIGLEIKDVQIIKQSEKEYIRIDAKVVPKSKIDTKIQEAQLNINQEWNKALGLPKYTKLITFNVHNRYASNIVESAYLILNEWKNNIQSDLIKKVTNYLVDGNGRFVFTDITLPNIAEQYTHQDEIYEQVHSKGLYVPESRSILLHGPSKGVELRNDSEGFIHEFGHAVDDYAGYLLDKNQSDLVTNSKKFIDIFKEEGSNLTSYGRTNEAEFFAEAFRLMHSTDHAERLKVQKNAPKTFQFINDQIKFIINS
The depositor's hits bear a star; u = inconclusive; x = not tested or not shown; ! = a repeat was not active. Rule as the data show it, unless noted: active = inhibition above about 30%; inconclusive = no clear call, values can overlap the other calls; inactive = below that.

SMILES	PriA SSB inh	Bead autofluor	BoNT F protease	BoNT-A LC inh2	Anthrax LF inh2
CCn1cc([N+](=O)[O-])c(C(=O)N2N=C3/C(=C/c4cccs4)CCCC3C2c2cccs2)n1 (stereo not given)	6	21392*	-6	-5	0
COc1ccc(OCc2nn3c(-c4cccc(OC)c4)nnc3s2)cc1	1	5771	-1	0	-3
CC(=O)Nc1ccc(S(=O)(=O)NCc2cc(=O)n(C)c(=O)n2C)cc1	-5	6203	-3	-2	0
CCN(CC)Cc1cc(C(C)=O)ccc1OCC(C)C	-7	16228*	0	0	-3
O=C(NCCS(=O)(=O)N1CCN(c2ccccn2)CC1)c1cnccn1	-11	x	x	x	x
CCCN1CCCc2cc(CCNS(=O)(=O)c3ccccc3F)ccc21	50*	x	x	x	x
COc1cc2nc(C)sc2cc1SC	-27	9335	10	1	2
COc1ccccc1-n1cnc2cc(NS(=O)(=O)c3ccc(Br)cc3)ccc21	41*	9806	-1	0	-1
CCOc1ccc(C2C(C#N)=C(N)SC(N)=C2C#N)c(OCC)c1	-3	22485*	u	44*	25
COc1ncc(NC(=O)c2ccccc2Cl)c(OC)n1	-12	x	x	x	x
COc1cccc(-c2nc(CS(=O)CC(=O)N3CCC4(CC3)OCCO4)c(C)o2)c1 (stereo not given)	-1	21075*	-4	u	1
CCS(=O)(=O)c1ccc2oc(Nc3cc(C)cc(C)c3)nc2c1	8	20341*	-2	-1	-2
C=CCOC(=O)C1=C(C)NC(=O)NC1c1ccc(Cl)cc1 (stereo not given)	102*	4236	6	0	-3
CCOC(=O)Cc1csc(NC(=O)c2ccc(S(=O)(=O)N3CCCCC3)cc2)n1	-2	22414*	1	u	2
CN1CCN(NC(=O)CN2C(=O)/C(=C/c3ccccc3Cl)SC2=S)CC1	-17	16697*	-6	-1	-4
O=C(c1cccnc1)N1CCc2ccccc21	-7	20167*	10	8	-6
CCCN1CN(Cc2ccco2)c2nc3ccccc3n2C1	-5	18478*	4	u	1
CCc1c(C)sc(NC(=O)OC)c1C(N)=O	-2	17066*	-1	-1	2
CCN1CCO[C@@]2(O)C=CC(=O)C=C12	-14	x	x	x	x
COc1cc2ccccc2cc1C(=O)N(CCN(C)C)c1nc2c(C)cccc2s1	41*!	5309	-3	0	-2
Cc1ccc2[nH]c3c(=O)n(CC(=O)NCc4ccc(F)cc4Cl)cnc3c2c1	-6	x	x	x	x
CCCCN1C(=O)c2cccc3c(NC(=O)CCS(=O)(=O)c4ccccc4)ccc1c23	3	x	x	x	x
Cc1oc(C(=O)Nc2ccc(C(=O)O)cc2)cc1COc1ccccc1	-4	16440*	-3	-1	-3
CCCCOC(=O)Nc1ccc(C(=O)OCCC)cc1	-46	22577*	2	2	-6
COCCN1C(=O)C(=O)C(=C(O)c2ccc(S(=O)(=O)N3CCCCC3)cc2)C1c1ccc(OC)c(OC)c1 (stereo not given)	-3	x	x	x	x
SMILES	PriA SSB inh	Bead autofluor	BoNT F protease	BoNT-A LC inh2	Anthrax LF inh2
CC1CCN(CCC(=O)N2CCCc3c2c(=O)oc2ccc(O)cc32)CC1	-13	10817	-20	-4	-12
O=C(NCc1ccccc1)c1noc2c1CCCCC2	-14	16329*	-2	-1	-2
CC(=O)c1ccc(NC(=O)CN2C(=O)/C(=C/C=C/c3ccccc3)SC2=S)cc1	-3	3500	13	47*	24
O=C(NCc1ccccc1)NC(=O)c1ccccc1	-2	3774	-26	-2	0
Cc1cc(C(=O)N2CCSC2c2ccc(Cl)c(Cl)c2)no1 (stereo not given)	-3	x	x	x	x
O=C(NCc1ccccc1)C(C(=O)c1ccc(F)cc1)n1ccccc1=O (stereo not given)	-9	4565	3	-1	-1
C/C(=C1\SC(=S)N(CCS(=O)(=O)O)C1=O)c1ccc(Cl)cc1	-7	x	x	x	x
COc1ccc(Cl)cc1N1C(=O)NC2CC1(C)Oc1ccc([N+](=O)[O-])cc12 (stereo not given)	-7	x	x	x	x
Cc1cc(C(=O)Nc2nc3ccc(S(C)(=O)=O)cc3s2)c(C)o1	-9	22296*	0	2	-5
O=S(=O)(c1ccc(-c2ccc(Cl)cc2)cc1)N1CCN(c2ccccc2)CC1	-11	x	x	x	x
O=S(=O)(CCC(F)(F)F)N1CCCC(Cc2nc(C3CC3)no2)C1 (stereo not given)	-11	x	x	x	x
CNc1oc(Cc2cccc3ccccc23)nc1C#N	-1	17571*	-4	-4	-4
COc1ccc(C(=O)OCC(=O)Nc2nnc(-c3ccccc3)o2)cc1	0	x	x	x	x
Cc1ccc(NC(N)=Nc2nc(CSc3nnc(N)s3)cc(=O)[nH]2)cc1	-5	x	x	x	x
Cn1cc(OCc2ccc(F)cc2)c(=O)cc1C(=O)NCCc1c[nH]c2ccccc12	-16	x	x	x	x
CN1C(=O)c2ccc(NC(=O)C3CCN(S(=O)(=O)c4ccc(Cl)s4)CC3)cc2C1=O	6	x	x	x	x
Nc1cc(S(=O)(=O)N2CCOCC2)ccc1N1CCOCC1	1	4066	-7	0	9
CCOC(=O)C1=C(CC)OC(N)=C(C#N)C1c1ccc(OC)c(OC)c1OC (stereo not given)	-14	4218	6	0	-3
COc1ccc(OC)c(NC(=O)C2CC(=O)N(c3ccccc3)C2)c1 (stereo not given)	-5	2457	-5	0	-1
CC(C)CC(=O)NC(=S)Nc1ccccc1C(F)(F)F	-13	2549	-6	-1	-3
C#CC1(OCC(O)CN2CCN(CCN3C(=O)c4cccc5cccc(c45)C3=O)CC2)CCCCC1 (stereo not given)	4	x	x	x	x
Cc1nnc(SCCc2ccccc2)[nH]c1=O	1	19226*	8	u	0
Cc1onc(-c2ccccc2Cl)c1C(=O)Nc1ccc2c(c1)OCO2	-18	u	-6	0	-2
CCn1cc(CN2CCC(C(=O)Nc3cccc(-c4cccc(F)c4)c3)CC2)cn1	39*	6431	-2	-3	-2
COc1ccccc1C1CCN(C(=O)c2ccccc2)CC1	-12	3532	-6	0	-1
SMILES	PriA SSB inh	Bead autofluor	BoNT F protease	BoNT-A LC inh2	Anthrax LF inh2
Cc1c(C(=O)NC(C)C)sc2ncn(CC(=O)N3CCC(C)CC3)c(=O)c12	7	19793*	2	2	-8
CCCn1c(-c2ccc(OC)cc2)nc2nc3ccccc3nc21	-15	22319*	2	3	6
CCN1C(=O)C(CC(=O)N2CCN(C(c3ccccc3)c3ccccc3)CC2)N(CC)C1=O (stereo not given)	5	16806*	0	-1	-2
COc1ccc(C2C3=C(CC(C)(C)CC3=O)Oc3ncn(Cc4ccco4)c(=N)c32)cc1 (stereo not given)	-2	8601	36*	26	4
COC(=O)c1sccc1NC(=O)c1cc(-c2ccc(C)cc2)nc2ccccc12	-6	2623	-8	0	0
O=C(NNC(=S)Nc1ccccc1)C1CC1	-7	5187	-4	0	-2
